Results reported in PubChem BioAssay (NCI).
About 83,000 compounds went through this panel and 20% of them were active in at least one assay; those are over-represented in the sample as a whole.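 A percent growth of 40 corresponds to 60% growth inhibition; 0 means no net growth; -100 means all cells died. Active threshold: below 10.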 Unmarked numbers belong to inactive results. Activity calls are given as the source filed them.

Key:
Assay in all cases: NCI-60 one-dose screen, 48 h (100 = growth as untreated, 0 = no growth, -100 = all killed)
Details in all cases: 10 µM unless noted
HCT-15 colon = tested on: HCT-15 colon
HT29 colon = tested on: HT29 colon
SNB-75 CNS = tested on: SNB-75 CNS
SNB-19 CNS = tested on: SNB-19 CNS
U251 CNS = tested on: U251 CNS
PC-3 prostate = tested on: PC-3 prostate
SK-MEL-5 melanoma = tested on: SK-MEL-5 melanoma
UACC-62 melanoma = tested on: UACC-62 melanoma
LOX IMVI melanoma = tested on: LOX IMVI melanoma
SK-MEL-28 melanoma = tested on: SK-MEL-28 melanoma
SK-MEL-2 melanoma = tested on: SK-MEL-2 melanoma
EKVX NSCLC = tested on: EKVX NSCLC
SN12C renal = tested on: SN12C renal
UO-31 renal = tested on: UO-31 renal
TK-10 renal = tested on: TK-10 renal
ACHN renal = tested on: ACHN renal
CAKI-1 renal = tested on: CAKI-1 renal
MOLT-4 leukemia = tested on: MOLT-4 leukemia
A498 renal = tested on: A498 renal
CCRF-CEM leukemia = tested on: CCRF-CEM leukemia

Compound	growth (HCT-15 colon)	growth (HT29 colon)	growth (SNB-75 CNS)	growth (SNB-19 CNS) [%]	growth (U251 CNS)	growth (PC-3 prostate)	growth (SK-MEL-5 melanoma)	growth (UACC-62 melanoma)	growth (LOX IMVI melanoma)	growth (SK-MEL-28 melanoma)	growth (SK-MEL-2 melanoma)	growth (EKVX NSCLC) [%]	growth (SN12C renal)	growth (UO-31 renal)	growth (TK-10 renal) [%]	growth (ACHN renal)	growth (CAKI-1 renal) [%]	growth (MOLT-4 leukemia)	growth (A498 renal) [%]	growth (CCRF-CEM leukemia)
CC1(C)NCCC[C@]2(C)[C@H]3CC=C4[C@@H]5C[C@@](C)(CO)CC[C@]5(C)CC[C@@]4(C)[C@]3(C)CC[C@@H]12	29.9%	5.18% (active)	98.9%	61.6	34.2%	35.1%	50.7%	73.6%	45.2%	68.2%	48.4%	86.5	62.1%	69.3%	63.3	54.3%	76.7	33.8%		
[2H]C1([2H])NC([2H])([2H])C([2H])([2H])N(c2ccc(Nc3ncc4cc(C(=O)N(C)C)n(C5CCCC5)c4n3)nc2)C1([2H])[2H]	85%	34%	65.5%	64.3	61.4%	62.3%	78.3%	78.7%	49.2%	88.6%	94.3%	65.2	74.9%	61.2%	43	57.4%		8.74% (active)	66.5	54.1%
Cc1cn(-c2cc(C(=O)Nc3cccc(C#Cc4cccc5[nH]nc(N)c45)c3)cc(C(F)(F)F)c2)cn1	57.4%	18.5%	65.8%	76.2	54.9%	75.3%	24.2%	12.2%	11%	15.8%	5.21% (active)	68	62.3%	30.2%	58.5	30.3%	79.6	36.5%		47.4%
CCCCOc1ccc(/C=N/Nc2cc(C)nc3ccc(Cl)cc23)cc1	-80.3% (active)	-49.8% (active)	17%	20.7	-82.1% (active)	20.6%	71.8%	77.8%	-94.7% (active)	-89.5% (active)	67.6%	60	-81.6% (active)	-96.1% (active)	36.8	-95.5% (active)	35.1	-36.9% (active)		-5.7% (active)
COc1ccccc1/C=N/NC1=NC2C(N1)N(C)C(=O)N2C (centres undefined)	104%	111%	83.4%	104	99.2%	95.4%	100%	100%	99.5%	103%	104%	99.8	100%	86.2%	125	102%	91.7	102%		
Cc1ccccc1CNc1ccc(N2CCOCC2)cc1	101%	105%	92.7%	101	100%	99.6%	99.5%	94.8%	102%	99.8%	102%	104	96.3%	107%	95.3	108%	99.1	101%		112%
CCCOc1nc(SCCC)nc2c1cnn2-c1ccccc1	108%	83.1%	98.6%	103	107%	102%	106%	86.8%	110%	122%	86.8%	97.3	98.7%	91.9%	149	111%	105	141%		92.9%
CC(=O)OCC(=O)C1(O)C(C)CC2C3C=C(C)C4=Cc5c(cnn5-c5ccccc5)CC4(C)C3C(O)CC21C (centres undefined)	-36.2% (active)	-54.9% (active)	-8.24% (active)	10.3	14.3%	9.92% (active)	-14.2% (active)	-26.6% (active)	6.79% (active)	35.3%	25.1%	27	33.5%	-11.6% (active)	38.7	22.8%	21.3	9.2% (active)		10.6%
O=C(/C=C/c1ccc[nH]1)c1ccc(-n2ccc(C(F)(F)F)n2)cc1	86.6%	97.3%	51.6%	75.5	20%	8.84% (active)	99.9%	90.3%	97.1%	103%	95%	79.1	60.1%	-77.1% (active)	103	99.5%	93.4	72.5%		25.7%
